The text below walks through data of PubChem BioAssay (NCATS).

A number with no mark means an inactive call. No rule for the calls is given here.
Potency is read from the fitted curve at half-maximal effect.

The experiment concerns HIV-1 nucleocapsid protein NCp7 (binding to TG oligonucleotide). The experiment is described as follows: HIV Nucleocapsid (AID 346).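 Also: potency is for inhibitors that block NC binding and lower polarization.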 As to conditions: HIV-1 NC / fluorescein-TGTGTGTG probe, fluorescence polarization. Summed up:
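Reagents dispensed (10 nM TG4xF, 100 nM HIV-1 NC), plates spun, compounds pin-transferred, then incubated 1 hr at room temperature before FP imaging. Buffer: Hepes pH 7.5, 250mM NaCl, 1uM ZnCl2, 100 uM TCEP, 5 mM 2-mercaptoethanol.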
Consider `COCC(=O)N1CCC2(CC1)CCN(C(=O)Nc1ccc(OC)cc1)CC2`, for which the Potency was greater than 20 µM.
As for `Cc1noc(C)c1-c1ccc2ncnc(N3CCN(C)CC3)c2c1`, the figure is greater than 20 µM; as for `O=c1c(-c2ccc(F)cc2)nc2cncnc2n1Cc1ccc(F)cc1`, greater than 20 µM.
As for `O=C(c1cnccn1)N1CCC2(CC1)CN(Cc1cc(C(F)(F)F)cc(C(F)(F)F)c1)C2`, the figure is greater than 20 µM.
As for `COc1ccccc1CN1CCCC2(CCN(C(=O)c3cccc(F)c3)CC2)C1`, the figure is greater than 20 µM; as for `c1ccc(Nc2nc(-c3cccnc3)nc3ccccc23)cc1`, greater than 20 µM; as for `CCNc1ncc2nc(-c3ccc(F)cc3)c(=O)n(C[C@H]3CCCO3)c2n1`, greater than 20 µM.
Regarding `COc1cccc(Nc2ncc3nc(-c4ccc(Cl)cc4)c(=O)n(C4CC4)c3n2)c1`, the Potency is greater than 4 µM.
As for `COc1ccc2[nH]cc(CCNc3cc(-c4ccccc4OC)ncn3)c2c1`, the figure is greater than 20 µM.
Then `Cc1cccc(CNc2ccnc(-c3cccnc3)n2)c1`, with greater than 20 µM; and `O=c1c(-c2ccccc2)nc2cncnc2n1Cc1ccccc1`, with greater than 20 µM; and `CS(=O)(=O)Nc1cccc(-c2cncnc2NCc2cccs2)c1`, with greater than 20 µM.
As for `Cn1cccc1C(=O)N1CCC[C@@]2(CCN(Cc3ccccc3)C2)C1`, the figure is greater than 20 µM.
Turning to `COc1ccc2[nH]cc(CCNc3cc(-c4ccc(C(=O)N(C)C)cc4)ncn3)c2c1`, the Potency is greater than 20 µM.
Regarding `COc1ccccc1CCn1c(=O)c(-c2cccc(F)c2)nc2cncnc21`, the Potency is greater than 20 µM.
Take `CS(=O)(=O)N1CCC2(CCN(C(c3ccccc3)c3ccccc3)CC2)CC1`: the Potency was greater than 20 µM.
As for `CN(C)Cc1ccccc1-c1cc(-n2ccnc2)ncn1`, the figure is greater than 20 µM; as for `O=c1c(-c2ccccc2)nc2cnc(N3CCNCC3)nc2n1Cc1cccs1`, greater than 20 µM.
Regarding `COc1ccc(-n2c(=O)c(-c3cccs3)nc3cnc(N4CCOCC4)nc32)cc1`, the Potency was greater than 4 µM.
As for `Cc1cnc(CNc2nc(-c3c(C)noc3C)nc3ccccc23)cn1`, the figure is greater than 20 µM; as for `CN(C)c1nc(-c2cccc(NS(C)(=O)=O)c2)nc2ccccc12`, greater than 20 µM.
Take `CN(C)c1ncc2nc(-c3ccc(Cl)cc3)c(=O)n(C3CC3)c2n1`: the Potency was greater than 20 µM.
As for `O=C(c1cccc(F)c1)N1CCC[C@@]2(CCN(c3ncccn3)C2)C1`, the figure is greater than 20 µM; as for `COc1ccccc1-c1ccc2ncnc(NCc3cnc(C)cn3)c2c1`, greater than 20 µM.
